Screening data as filed in PubChem.
Rows were chosen to be rich in hits. Some 19% of all compounds tested hit in one or more screens of this group.
Gal4-VP16 FLuc – Gal4-VP16 reporter inhibition counter-screen; 3.5% of 310,000 active; Potency, µM (highest dose often 53.6 µM), hits mostly inhibitors; AID 2546; Drosophila S2 Gal4-VP16 UAS-luciferase, luminescence, 20 h;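 further: Gal4-VP16 expression switched on by copper sulfate through the metallothionein promoter; nearly all actives have a fitted effect of over 50% in size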
DT40 TDP1 CPT – DT40-hTDP1 cell growth loss with CPT | 12% of 420,000 active | chicken DT40 Tdp1-/-;hTDP1 cells + 20 nM CPT, ATP luminescence, 48 h | Potency, µM (highest dose often 46.2 µM), actives largely listed as inhibitors | AID 686979; further: nearly all actives have a fitted effect of over 55% in size
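Cell growth measured by CellTiter-Glo luminescence after a minimum 48 h, 37 C compound exposure with 20 nM CPT in Tdp1-knockout DT40 cells stably expressing hTDP1, seeded 400/well; qHTS titration format.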
RORgamma inh – blocks mouse ROR gamma transcriptional activity. P51450. Drosophila S2 Gal4-RORgamma UAS-luciferase reporter, 20 h. Potency, µM (titrated, usually from 53.6 µM), actives largely listed as inhibitors. 5.4% of 310,000 active; further: nearly all actives have a fitted effect of over 60% in size
Target sequence (P51450 whole entry, looked up, the tested form may be a part): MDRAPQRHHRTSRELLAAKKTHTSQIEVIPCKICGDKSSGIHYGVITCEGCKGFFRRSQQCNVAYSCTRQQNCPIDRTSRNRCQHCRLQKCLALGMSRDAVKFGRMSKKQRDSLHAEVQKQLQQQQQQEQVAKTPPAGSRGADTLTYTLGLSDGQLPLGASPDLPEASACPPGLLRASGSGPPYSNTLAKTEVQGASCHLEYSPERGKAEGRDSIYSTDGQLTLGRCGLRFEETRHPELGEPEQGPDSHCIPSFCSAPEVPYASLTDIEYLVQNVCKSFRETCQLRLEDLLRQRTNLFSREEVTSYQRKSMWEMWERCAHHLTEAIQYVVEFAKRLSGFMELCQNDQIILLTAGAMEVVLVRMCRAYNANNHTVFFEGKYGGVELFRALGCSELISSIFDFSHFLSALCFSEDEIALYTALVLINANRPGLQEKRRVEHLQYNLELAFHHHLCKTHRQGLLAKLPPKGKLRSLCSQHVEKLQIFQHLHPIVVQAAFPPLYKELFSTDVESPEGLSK
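Stably transfected Drosophila Schneider cells are the test system, with ROR gamma fused to Gal4 and luciferase under UAS control; luminescence is read after 20 hr of 700 uM copper sulfate induction at ambient temperature.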
TDP1 block – TDP1 (human) enzyme inhibition | Q9NUW8 | recombinant TDP1, AlphaScreen DNA substrate cleavage | Potency, µM (doses to about 130 µM), usual class: inhibitors | 0.28% of 350,000 active; further: nearly all actives have a fitted effect of over 40% in size
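AlphaScreen read-out: signal falls as enzyme removes the 3' tyrosine-FITC from a 5'-biotinylated DNA oligo (15 nM, 5 min, RT). Enzyme was E. coli-made recombinant Tdp1 at 1 nM, exposed to compound for 15 min beforehand; beads 10 ug/ml, 10 min.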
TDP1 cell noCPT – qHTS for Inhibitors of human tyrosyl-DNA phosphodiesterase 1 (TDP1): qHTS in cells in absence of CPT | DT40 Tdp1-/- hTDP1 cells, no CPT, ATP luminescence, 48 h | Potency, µM (top dose mostly 46.2 µM), most hits filed as inhibitors | 15% of 420,000 active | AID 686978, 2013; further: nearly all actives have a fitted effect of over 55% in size
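Camptothecin absent (DMSO only). Human TDP1-complemented DT40 knockout cells, 400 cells/well, 37 °C for minimum 48 hr; ATP measured via CellTiter-Glo, 30 min dark incubation, luminescence.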
A number is an active result; – = inactive; ? = inconclusive; · = no result given; [ ] = dose if it differs, or a comment. The call rests on the fitted dose curve; in most records, active means well fitted curve in the direction sought with a large enough effect; inconclusive means small, poorly fitted or top-dose-only effect, or another doubt; inactive means no such curve, though single readings can be large; an effect the other way counts as inactive or inconclusive.

SMILES | Gal4-VP16 FLuc | DT40 TDP1 CPT | RORgamma inh | TDP1 block | TDP1 cell noCPT
N#Cc1ccc(NC(=O)c2cc(-c3cccc(Cl)c3)on2)cc1 | · | – | · | · | –
COc1ccc(CN2CCC3CC2c2cc(Cl)ccc23)cc1 (stereo not drawn) | · | 18µM | · | · | 18µM
COc1ccc(C2Nc3cccc4cccc(c34)N2)cc1Br | – | ? | ? | · | ?
CCOC(=O)c1csc(NC(=O)c2cc(=O)c3ccccc3o2)n1 | – | – | – | – | –
CCCCn1nc(NC(=O)c2cccc(Cl)c2)c2cc3ccccc3nc21 | · | ? | · | – | ?
CN(C)C(=O)c1ccc(-c2cc[nH]c(=O)c2N)cc1 | · | · | · | – | ·
Cc1cccc(-c2nc3nc(C)cc(NCc4ccccc4Cl)n3n2)c1 | · | · | · | – | ·
COc1ccc(CNCc2ccc3c(c2)OCO3)cc1Br | – | ? | – | · | 16µM
COCCn1c(SCC(=O)Nc2ccc(S(N)(=O)=O)cc2)nc2ccccc21 | – | – | – | – | –
Cc1ccc(Oc2cc(C)nc(-c3ccccc3O)n2)cc1 | – | ? | ? | – | ?
CCCC1C(C#N)=C(N)Oc2cc(C)n(C)c(=O)c21 (stereo not drawn) | – | – | – | – | –
C/C(=C\C(=O)c1ccc(C)cc1)Nc1cccc(O)c1 | 3.55µM | 18.4µM | 6.31µM | – | ?
CC(C)c1ccc(C(=O)Nc2ccc(N3CCOCC3)cc2)cc1 | – | 18.4µM | ? | – | 20.6µM
Cc1nc(-c2cccc(S(=O)(=O)N3CCC(C(=O)NCc4ccccc4Cl)CC3)c2)no1 | · | 18.4µM | · | – | –
O=C1Nc2cc(C(=O)NCCN3CCCCCC3)ccc2S/C1=C\c1ccccc1 | ? | 13µM | ? | – | 12µM
CC1=C(C(=O)Nc2ccccc2)C(c2ccc(C)cc2)N=C(Nc2nc3ccccc3o2)N1 (stereo not drawn) | 11µM | 18µM | ? | – | ?
CC1(C)CC(=O)C2=C(C1)Nc1ccccc1S2 | – | – | – | – | ?
COc1ccc(C2CCc3cc4c(cc3C2=NO)OCO4)cc1OC (stereo not drawn) | · | ? | · | · | 15µM
COC(=O)c1sccc1S(=O)(=O)N(CC(=O)Nc1cccc(C)c1C)c1ccc(C)c(C)c1 | · | 21µM | · | – | 23µM
COc1ccc(/C(O)=C2/C(=O)C(=O)N(CCCN3CCOCC3)C2c2ccc(OC)cc2)cc1 (stereo not drawn) | – | – | ? | · | –
O=C1C(Cl)=C(NC(=O)c2ccccc2)C(=O)C(Cl)=C1NC(=O)c1ccccc1 | ? | 1.3µM | 7.1µM | · | 2.6µM
Brc1cccc(-c2nnc3sc(CNCc4ccco4)cn23)c1 | – | ? | – | – | ?
CNc1ncnc(Sc2nc(N)nc3nc[nH]c23)c1[N+](=O)[O-] | · | 2.06µM | · | · | 4.61µM
O=C1CC(c2cccc(Cl)c2)CC(O)=C1C=Nc1cccc(Cl)c1 (stereo not drawn) | – | – | ? | – | –
COc1cc(OC)c(NC(=O)Cn2c(=O)oc3cc(S(=O)(=O)N4CCCC4)ccc32)cc1Cl | · | ? | · | – | 18µM
SMILES | Gal4-VP16 FLuc | DT40 TDP1 CPT | RORgamma inh | TDP1 block | TDP1 cell noCPT
CNc1nc(Oc2ccc(C(=O)OC)cc2)nc(SC)n1 | – | – | – | – | ?
Cc1ccccc1C(=O)N1CCc2cc(-c3csc(NC(=O)CN4CCCC4)n3)ccc21 | – | ? | ? | · | ?
COc1ccc(C(C(=O)NC(C)(C)C)n2c(-c3ccc(=O)[nH]c3)nc3ccccc32)cc1 (stereo not drawn) | · | 9.2µM | · | · | 8.2µM
O=[N+]([O-])c1ccc(/C=N/Nc2cc(Cl)nc(-c3ccccc3)n2)cc1 | – | ? | – | – | ?
Cc1ccc(-n2ncc3c(N4CCN(C)CC4)ncnc32)cc1Cl | · | ? | · | – | 21µM
COc1ccc(C(=O)N(C)C2CCCc3ccccc32)cc1OC1CCN(C(C)C)CC1 (stereo not drawn) | – | 20.6µM | – | – | ?
O=C(CSc1ncc(-c2ccccc2)n1-c1ccccc1)NCc1ccco1 | – | ? | – | – | 16µM
NC(=O)[C@@H]1[C@@H]2C(=O)N(c3ccc(F)cc3)C(=O)[C@@H]2[C@H]2C=Cc3ccccc3N21 | – | ? | – | – | ?
Cc1ccc(N2C(=O)CC(Sc3ccccc3C(=O)O)C2=O)c([N+](=O)[O-])c1 (stereo not drawn) | – | ? | – | – | ?
CCNC(=S)N(CCc1ccc(OC)c(OC)c1)Cc1cc2cc(OC)ccc2[nH]c1=O | – | – | – | – | –
Cc1cccc(-c2noc(-c3cc4ccccc4oc3=O)n2)c1 | ? | – | 0.89µM | – | –
C[C@H](CO)N1C[C@H](C)[C@@H](CN(C)C(=O)Nc2ccc3c(c2)OCO3)Oc2c(NC(=O)Nc3ccc4c(c3)OCO4)cccc2C1=O | · | 16µM | · | – | 23µM
COc1ccc(-c2cn3c(n2)sc2cc(C(=O)NC4CCCCC4)ccc23)cc1 | · | ? | · | – | –
CN(C)CCCN(C(=O)c1ccco1)c1nc2c(F)cccc2s1 | – | ? | – | – | ?
COc1ccccc1-c1ccc2c(c1)C(C)(Cc1ccccc1C#N)C(=O)N2 (stereo not drawn) | · | 21µM | · | · | ?
Cc1ccc(CNC(=O)C23CN(Cc4ccccc4)CC2C(c2cccc([N+](=O)[O-])c2)=NO3)cc1 (stereo not drawn) | – | ? | – | – | 20.6µM
O=C1NC2(CCCCC2)C(=O)N1Cc1cccc(C(F)(F)F)c1 | – | – | – | – | –
Cc1cccc(-c2sc(Nc3ccccc3)n[n+]2-c2ccc(F)cc2)c1 | – | 7.3µM | – | · | 9.2µM
Nc1ccc(Cc2ccc(N)c(O)c2)cc1O | – | 23µM | – | – | ?
COc1ccc(Cn2nnnc2CN2CCC(c3nc4ccccc4s3)CC2)cc1 | – | ? | – | – | ?
CCC/C(C#CCCN1C(=O)c2ccccc2C1=O)=C1/c2ccccc2C(=O)N1c1ccccc1 | · | 18µM | · | – | ?
COc1cc(NC(=O)c2cccc(F)c2)cc(OC)c1OC | – | – | – | – | –
CC(C)c1c(C#N)c(N)nc(SCC(=O)c2cc3ccccc3oc2=O)c1C#N | ? | ? | – | – | ?
Cc1ccccc1-c1noc(-c2nnn(-c3ccccc3C)c2N)n1 | · | – | · | – | –
CCC1=NN(C(=O)C(=O)Nc2ccc(Br)cc2)C(O)(C(F)(F)F)C1 (stereo not drawn) | 5.01µM | – | 2.82µM | – | –
SMILES | Gal4-VP16 FLuc | DT40 TDP1 CPT | RORgamma inh | TDP1 block | TDP1 cell noCPT
COc1cc(N(C(=O)Cc2cccs2)C(C(=O)NC2CCCCC2)c2ccc(C)cc2)ccc1-n1cnnn1 (stereo not drawn) | – | 20.6µM | – | – | 13µM
CCOC(=O)[C@@H](CCc1ccccc1)N[C@H](C)C(=O)N1[C@H](C(=O)O)C[C@@H]2CCC[C@@H]21 | – | – | – | · | –
Cc1ccc(-c2nnc(SCC#CCOC(=O)c3cccs3)o2)cc1 | ? | – | ? | – | –
C/C(=C\C(=O)c1ccc(Cl)cc1)NCc1ccc2c(c1)OCO2 | – | – | – | – | –
CC(C)(C)CC(=O)Nc1nnc(SCC(=O)NC2CCCC2)s1 | – | ? | – | – | –
Cc1noc(C)c1S(=O)(=O)N(C)C[C@H]1Oc2ccc(NS(=O)(=O)c3cn(C)cn3)cc2C(=O)N([C@H](C)CO)C[C@@H]1C | · | – | · | – | –
CC(=O)Nc1cc(-c2ccc(C(=O)NC3CC3)cc2)cn2c(-c3cccc(C(F)(F)F)c3)cnc12 | · | ? | · | · | 23µM
